In PubChem BioAssay (NCATS):
Inconclusive results are not listed. The source made the active and inactive calls. Calls follow the shape of the dose curve; as a rule, active = well fitted cell-killing curve with a large enough effect; inconclusive = small, poorly fitted or top-dose-only effect, or effect the other way; inactive = no such curve, though single readings can be large or run the other way.

Assay: Quantitative High-Throughput drug screen in 47 multiple myeloma cell lines against the NCATS MIPE library collection: L363_DSMZ cell viability assay (AID 1918984)
Settings: L363 myeloma viability, CellTiter-Glo ATP luminescence, 48 h; viability (% of control): at 45.8 µM (top of the series)
Procedure, shortened: (§1)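 Plated at 500 cells per well, myeloma lines received MIPE 4.0 compounds by pin tool. Following 48 h culture at 37 °C, CellTiter-Glo luminescence gave viability relative to DMSO and media-only controls.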
Also: nearly all actives have a fitted effect of over 40% in size.
Potency is read from the fitted curve at half-maximal effect.

With `N#CC(c1ccnc(NCCc2cccnc2)n1)c1nc2ccccc2s1` (stereo not drawn) as the compound, how does the Potency read?
The Potency was 4.69 µM (active).

Which Potency does the source give for `CN[C@@H]1CN(c2ccc3c(=O)c(C(=O)O)cn(-c4nccs4)c3n2)C[C@@H]1OC` here?
The Potency was “inactive”.

Which Potency does the source give for `CCC(C)SSc1ncc[nH]1` (stereo not drawn) here?
The Potency was 2.96 µM (active).

With `CCOC(=O)c1c(CSc2ccccc2)n(C)c2cc(Br)c(O)c(CN(C)C)c12` as the compound, how does the Potency read?
Its Potency is 20.9 µM (active).

With `C[C@@H]1O[C@@H](O[C@H]2CC[C@@]3(C)[C@H](CC[C@@H]4[C@H]3C[C@@H](O)[C@]3(C)[C@@H](C5=CC(=O)OC5)CC[C@]43O)C2)C[C@H](O)[C@@H]1O[C@H]1C[C@H](O)[C@H](O[C@H]2C[C@H](O)[C@@H](O)[C@@H](C)O2)[C@H](C)O1` (stereo in doubt) as the compound, how does the Potency read?
Its Potency is 0.171 µM (active).

For `CC[C@H](C)C(=O)O[C@H]1C[C@H](O)C=C2C=C[C@H](C)[C@H](CC[C@@H](O)C[C@@H](O)CC(=O)O)[C@H]21`, which Potency is on record?
Its Potency is “inactive”.

For `NC1(C(=O)N[C@@H](CCO)c2ccc(Cl)cc2)CCN(c2ncnc3[nH]ccc23)CC1`, which Potency is on record?
The Potency was 0.235 µM (active).

Which Potency does the source give for `N#CC(c1ccc(Cl)cc1)c1c(Cl)cc(-n2ncc(=O)[nH]c2=O)cc1Cl` (stereo not drawn) here?
Its Potency is 16.6 µM (active).

For `CCc1cc(-c2n[nH]c(C)c2-c2ccc3c(c2)OCCO3)c(O)cc1O`, which Potency is on record?
Its Potency is 0.148 µM (active).

With `Cc1cn([C@@H]2C[C@@H](O)[C@H](CO)O2)c(=O)[nH]c1=O` as the compound, how does the Potency read?
Its Potency is “inactive”.

Which Potency does the source give for `Cc1ccc(NC(=O)Nc2cc(C(F)(F)F)ccc2F)cc1Nc1ccc2c(c1)NC(=O)C2=Cc1ccc[nH]1` here?
The Potency was 7.43 µM (active).

Which Potency does the source give for `CC(C)(C)c1nc(-c2cccc(NS(=O)(=O)c3c(F)cccc3F)c2F)c(-c2ccnc(N)n2)s1` here?
The Potency was 16.6 µM (active).

Which Potency does the source give for `O=S(=O)(NCCNCC=Cc1ccc(Br)cc1)c1cccc2cnccc12` here?
Its Potency is 2.96 µM (active).

With `CN[C@@H](C)[C@H]1[C@H](O)C[C@@]2(C)[C@@H]3CC[C@H]4C(C)(C)[C@@H](NC)CC[C@@]45C[C@@]35CC[C@]12C` as the compound, how does the Potency read?
The Potency was “inactive”.

With `COC(=O)Nc1ccc(-c2nc(N3CCOCC3)c3cnn(C4CCN(C(=O)OC)CC4)c3n2)cc1` as the compound, how does the Potency read?
Its Potency is 0.0935 µM (active).

Which Potency does the source give for `CC[C@H](C=C[C@@H](C)[C@H]1CC[C@H]2[C@@H]3CC=C4C[C@@H](O)CC[C@]4(C)[C@@H]3CC[C@]12C)C(C)C` here?
The Potency was “inactive”.

With `COc1c(C)cnc(Cn2cnc3c(Cl)nc(N)nc32)c1C` as the compound, how does the Potency read?
Its Potency is 0.0372 µM (active).

With `CC(C)n1c(C=C[C@H](O)C[C@H](O)CC(=O)O)c(-c2ccc(F)cc2)c2ccccc21` as the compound, how does the Potency read?
Its Potency is 4.18 µM (active).

For `O=C1CCCC(=O)C1C(=O)c1ccc(C(F)(F)F)cc1[N+](=O)[O-]`, which Potency is on record?
The Potency was “inactive”.

For `Cc1ccc(NC(=O)c2cccc(N(C)C)c2)cc1NC(=O)c1ccc(O)cc1`, which Potency is on record?
Its Potency is “inactive”.

Which Potency does the source give for `Cc1nc(NC(=O)N2CCC[C@@H]2C(N)=O)sc1-c1csc(C(C)(C)C)n1` here?
Its Potency is 0.833 µM (active).

For `CNC(=O)c1ccc2c(C(=Nc3cccc(CN(C)C)c3)c3ccccc3)c(O)[nH]c2c1`, which Potency is on record?
The Potency was 4.18 µM (active).

Assay: Quantitative High-Throughput drug screen in 47 multiple myeloma cell lines against the NCATS MIPE library collection: KMS34_JCRB cell viability assay (AID 1918985)
Settings: KMS34 myeloma viability, CellTiter-Glo ATP luminescence, 48 h; series mostly up to 45.8 µM
Procedure, shortened: as §1

Which Potency does the source give for `O=C(CC12CC3CC(CC(C3)C1)C2)Nc1cccc2nc(NCCNCCO)ccc12` here?
Its Potency is 26.4 µM (active).

With `N#CC(c1ccnc(NCCc2cccnc2)n1)c1nc2ccccc2s1` (stereo not drawn) as the compound, how does the Potency read?
The Potency was 14.8 µM (active).

Which Potency does the source give for `CN[C@@H]1CN(c2ccc3c(=O)c(C(=O)O)cn(-c4nccs4)c3n2)C[C@@H]1OC` here?
Its Potency is 5.12 µM (active).

With `CCC(C)SSc1ncc[nH]1` (stereo not drawn) as the compound, how does the Potency read?
The Potency was 4.18 µM (active).

With `CCOC(=O)c1c(CSc2ccccc2)n(C)c2cc(Br)c(O)c(CN(C)C)c12` as the compound, how does the Potency read?
The Potency was 11.8 µM (active).

With `C[C@@H]1O[C@@H](O[C@H]2CC[C@@]3(C)[C@H](CC[C@@H]4[C@H]3C[C@@H](O)[C@]3(C)[C@@H](C5=CC(=O)OC5)CC[C@]43O)C2)C[C@H](O)[C@@H]1O[C@H]1C[C@H](O)[C@H](O[C@H]2C[C@H](O)[C@@H](O)[C@@H](C)O2)[C@H](C)O1` (stereo in doubt) as the compound, how does the Potency read?
Its Potency is 0.34 µM (active).

For `CC[C@H](C)C(=O)O[C@H]1C[C@H](O)C=C2C=C[C@H](C)[C@H](CC[C@@H](O)C[C@@H](O)CC(=O)O)[C@H]21`, which Potency is on record?
Its Potency is “inactive”.

For `NC1(C(=O)N[C@@H](CCO)c2ccc(Cl)cc2)CCN(c2ncnc3[nH]ccc23)CC1`, which Potency is on record?
The Potency was 8.33 µM (active).

Which Potency does the source give for `CCc1cc(-c2n[nH]c(C)c2-c2ccc3c(c2)OCCO3)c(O)cc1O` here?
The Potency was 3.32 µM (active).

Which Potency does the source give for `CN[C@@H](C)[C@H]1[C@H](O)C[C@@]2(C)[C@@H]3CC[C@H]4C(C)(C)[C@@H](NC)CC[C@@]45C[C@@]35CC[C@]12C` here?
The Potency was “inactive”.

With `COC(=O)Nc1ccc(-c2nc(N3CCOCC3)c3cnn(C4CCN(C(=O)OC)CC4)c3n2)cc1` as the compound, how does the Potency read?
Its Potency is 1.05 µM (active).

With `CC[C@H](C=C[C@@H](C)[C@H]1CC[C@H]2[C@@H]3CC=C4C[C@@H](O)CC[C@]4(C)[C@@H]3CC[C@]12C)C(C)C` as the compound, how does the Potency read?
Its Potency is “inactive”.

Which Potency does the source give for `COc1c(C)cnc(Cn2cnc3c(Cl)nc(N)nc32)c1C` here?
Its Potency is 0.105 µM (active).

Which Potency does the source give for `C[C@@H]1C[C@H]2[C@@H]3CCC4=CC(=O)C=C[C@]4(C)[C@@]3(F)[C@@H](O)C[C@]2(C)[C@@]1(O)C(=O)CO` here?
Its Potency is “inactive”.

For `O=C(Nc1ccccc1)Nc1ccc(-c2ccc(C(=O)[C@H]3CCC[C@H]3C(=O)O)cc2)cc1`, which Potency is on record?
The Potency was “inactive”.

Which Potency does the source give for `Cc1[nH]c(C=C2C(=O)Nc3ccc(S(=O)(=O)N(C)c4cccc(Cl)c4)cc32)c(C)c1C(=O)N1CCN(C)CC1` here?
Its Potency is 20.9 µM (active).
